In PubChem BioAssay AID720650 (Broad Institute, 2013):
Active and inactive are the calls of the source. How the calls were made is not given here.

Test: Biochemical counterscreen for C difficile toxins, absence of UDPG, inhibitor dose response (AID 720650)
Details: series mostly up to 19.5 µM

SMILES | AC50
O=C(C1CCOCC1)N1CC[C@@H]2[C@@H](CO)Nc3ccc(-c4ccc(F)cc4)cc3[C@@H]21 | 22 µM (active)
CCOc1ccccc1/C=C/c1onc(C)c1S(=O)(=O)N1CCC(C(=O)NC)CC1 | inactive
Cc1cc(-c2ccc(NS(=O)(=O)c3ccccc3)c(C)c2)ccc1NS(=O)(=O)c1ccccc1 | inactive
COc1ccccc1-n1c(SCC(=O)O)nc2c(sc(=S)n2-c2ccc(Cl)c(C)c2)c1=O | > 39 µM (inactive)
Cc1cc(N/N=C/c2ccc(O)cc2)c2cccc(C)c2n1 | 16.3 µM (active)
O=C(O)c1ccccc1C(=O)c1ccc2c(c1)N(Cc1cccc(F)c1)C(=O)CO2 | 19 µM (active)
ON=C1c2ccccc2-c2ccc(O)cc21 | 7.21 µM (active)
CCOc1ccccc1-n1c(C)nc2cc(C(=O)O)ccc21 | inactive
COC(=O)c1ccc(C23CC4(C2)[C@H](CN(Cc2ccc(C(F)(F)F)cc2)[C@@H]4c2ccccc2)C3c2ccc(Cl)nc2)cc1 (stereo partly drawn) | inactive
Cn1ncc(Br)c1C(=O)N/N=C/c1cccc(OC2CSC2)c1 | inactive
CC1=C(C(=O)OCC2CCCO2)C(c2coc3ccccc3c2=O)C2=C(CCCC2=O)N1 (stereo not drawn) | inactive
Cc1cc(C(C)(C)C)cc(CN2CCN(S(=O)(=O)c3cccs3)CC2)c1O | inactive
Cc1cccc(OCCC(=O)NCC(=O)Nc2cccc(C)c2C)c1 | 16.4 µM (active)
C[C@H](CO)N1C[C@H](C)[C@@H](CN(C)CC2CCCCC2)Oc2ccc(NC(=O)CCN3CCOCC3)cc2C1=O | inactive
C[C@H](CO)N1C[C@H](C)[C@@H](CN(C)C(=O)Nc2ccc(C(F)(F)F)cc2)Oc2ccc(NC(=O)C3CCCCC3)cc2C1=O | inactive
O=c1[nH]nc(-c2cc(-c3ccccc3)nc3ccccc23)o1 | inactive
Oc1ccc2c(ccc3[nH]cnc32)c1 | 20.8 µM (active)
O=c1ccc2cc(O)c(O)cc2o1 | inactive
CC(=O)Oc1ccc(/C=N/NC(=O)CCSc2ccccc2)cc1 | inactive

SMILES | AC50
O=C(OCn1nnc2ccccc2c1=O)c1cc2ccccc2o1 | inactive
O=c1c(OC2OC(CO)C(O)C(O)C2O)c(-c2ccc(O)c(O)c2)oc2cc(O)cc(O)c12 (stereo not drawn) | inactive
O=C(c1ccccc1F)N1CCN(c2ccc([N+](=O)[O-])c3cccnc23)CC1 | inactive
CC1(C)CC(=O)C(C=Nc2ccc(O)cc2)=C(O)C1 | 5.68 µM (active)
O=C(NCc1ccccc1)[C@@H]1CCCN1C(=O)[C@@H]1CCCN1C(=O)c1cccs1 | inactive
O=C(O)c1ccccc1NC(=O)N1C[C@H]2C[C@@H](C1)c1cccc(=O)n1C2 | inactive
Nc1ccc(-c2nc3ccc(N)cc3o2)cc1 | 12.5 µM (active)
O=c1c2ccccc2oc2ccc(NCCCN3CCOCC3)cc12 | inactive
Cc1ccc(S(=O)(=O)Oc2ccc(/C=N/NC(=O)c3nn(C)cc3[N+](=O)[O-])cc2)cc1 | inactive
COc1ccc(S(=O)(=O)N2CCC[C@H]2C(=O)N2CCC[C@H]2C(=O)NCc2ccncc2)cc1C | inactive
Oc1ccc(CCNc2ncnc3ccc(Cl)cc23)cc1 | 19.5 µM (active)
Cc1cc(C)c2nc(C)cc(N/N=C/c3ccc(O)cc3)c2c1 | 12.1 µM (active)
COC(=O)C1=C[C@@H](C(=O)OC)[C@@H]2C3=C(C(=O)[C@]2(C)NC(=O)c2ccccc2)[C@H](C)n2c(=O)n(C)c(=O)n2[C@@H]3C1 | inactive
Cc1cc(C)c2sc(NNC(=O)C3COc4ccccc4O3)nc2c1 (stereo not drawn) | 0.645 µM (active)
CC1CC(=O)N(c2ccc(NCCc3ccc(O)cc3)c([N+](=O)[O-])c2)C1=O (stereo not drawn) | inactive
O=C(N/N=C/c1ccc(O)c(O)c1)C1CC1 | > 39 µM (inactive)
Cc1cccc(/C=C/c2onc(C)c2S(=O)(=O)N2CCC(C(=O)N3CCCCCC3)CC2)c1 | inactive
Cc1cc2c(cc1S(=O)(=O)N(C)c1ccccc1)NC(=O)CO2 | inactive
Clc1cccc(-c2ccc3ncnc(NCc4cccs4)c3c2)c1 | inactive
